# PubChem BioAssay AID628 (Vanderbilt High Throughput Screening Facility, 2007)
# In all, about 64,000 compounds went through this assay and about 2,200 (3.4%) were called active. The sample holds actives, similar compounds and a random draw of the others, so the mix is not that of the screen.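 The calls were made as follows: active = calcium fluorescence response, raw or row-and-column corrected B-score, differing from the plate sample mean either way at a set confidence level, mostly lower; inactive = the rest.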
# Molecular target: Muscarinic acetylcholine receptor M1 (Rattus norvegicus) (UniProt P08482)
# Assay: antagonists of rat M1 muscarinic receptor (AID 628)
# Details: CHO-M1 cells, Fluo-4 calcium, ACh EC80 antagonist mode; at 10 µM; active compounds read low
# Muscarinic acetylcholine receptor M1 (Rattus norvegicus), sequence (P08482 whole entry, looked up): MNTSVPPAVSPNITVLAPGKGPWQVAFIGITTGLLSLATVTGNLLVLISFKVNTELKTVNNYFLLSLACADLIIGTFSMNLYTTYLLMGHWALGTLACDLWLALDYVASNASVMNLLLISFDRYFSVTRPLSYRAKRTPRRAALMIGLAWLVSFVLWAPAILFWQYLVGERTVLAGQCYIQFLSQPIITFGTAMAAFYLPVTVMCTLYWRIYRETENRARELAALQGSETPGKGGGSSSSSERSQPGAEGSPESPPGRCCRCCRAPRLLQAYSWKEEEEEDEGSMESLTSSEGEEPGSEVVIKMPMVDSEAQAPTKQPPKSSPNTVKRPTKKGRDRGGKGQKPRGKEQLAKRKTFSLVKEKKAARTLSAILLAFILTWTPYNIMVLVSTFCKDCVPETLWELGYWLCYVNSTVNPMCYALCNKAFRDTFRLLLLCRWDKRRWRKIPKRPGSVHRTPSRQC
row,Compound,B-score
1,O=C(CN1CCN(C2CCCCC2)CC1)Nc1ccccc1N1CCCCC1,-0.00297 (inactive)
2,CC(C)N1C(=O)C2C(C(=O)NC3CCCCC3)C3C=CC2(O3)C1C(=O)NC1CCCC1 (stereo not drawn),-0.055 (inactive)
3,COc1ccc(OCC(=O)OCCN(C)C)cc1,0.389 (inactive)
4,Cc1ccc(C)c2[nH]c(=O)c(CCNC(=O)CC(C)C)cc12,0.426 (inactive)
5,O=C1CCCN1CCCNc1ncnc2c1[nH]c1ccccc12,-0.26 (inactive)
6,C=CCOC(=O)C1=C(C)OC(N)=C(C#N)C1c1ccc(F)cc1 (stereo not drawn),0.263 (inactive)
7,CC(C)(C)n1nnc(CCc2nnn(C(C)(C)C)n2)n1,0.866 (inactive)
8,CN1CCN(CC(=O)Nc2sc3c(c2C#N)CCC(C(C)(C)C)C3)CC1 (stereo not drawn),-2.38 (active)
9,CC1(C)NC(=O)N(CCOc2cccc(Oc3ccccc3)c2)C1=O,-0.997 (inactive)
10,CC1CCc2c(sc3c2C2=NS(=O)(=O)CCN2C=N3)C1 (stereo not drawn),-0.133 (inactive)
11,COc1ccc(N2CCN(Cc3cc(=O)oc4ccc5ccccc5c34)CC2)cc1,0.836 (inactive)
12,O=C1CC(Cc2ccccc2)C(=O)N1c1ccc(Cl)cn1 (stereo not drawn),-0.406 (inactive)
13,Cn1nnnc1SCC(=O)N1CCN(C(c2ccccc2)c2ccccc2)CC1,-2.4 (inactive)
14,COC(=O)NC1(C(F)(F)F)NC(=O)N(C2CCCCC2)C1=O (stereo not drawn),-0.0429 (inactive)
15,CN(C)CCNC(=O)C(C(=O)c1ccccc1)n1ccccc1=O (stereo not drawn),0.0113 (inactive)
16,COc1ccc(C(=O)N(CCN2CCOCC2)CC(=O)NC2CCCC2)cc1OC,-1.81 (inactive)
17,COc1ccc(OCC(=O)N2CCOCC2)cc1,-0.0545 (inactive)
18,CCOC(=O)Nc1ccc2c(c1)N(C(=O)CN1CCN3CCCC3C1)c1ccccc1CC2 (stereo not drawn),-4.22 (active)
19,CC[C@]1(O)CC2CN(CCc3c([nH]c4ccccc34)[C@@](C(=O)OC)(c3cc4c(cc3OC)N(C=O)[C@H]3[C@@](O)(C(=O)OC)[C@H](OC(C)=O)[C@]5(CC)C=CCN6CC[C@]43[C@@H]65)C2)C1 (stereo partly drawn),-6.81 (active)
20,C(=N\n1cnnc1)/c1cccnc1,-0.0308 (inactive)
21,CCc1ccc(-c2nnn(Cc3nn[nH]n3)n2)cc1,0.0832 (inactive)
22,COc1cccc(OCC(O)CN2CCN(CCO)CC2)c1 (stereo not drawn),-0.234 (inactive)
23,Cc1c(C(=O)N2CCOCC2)[nH]c2ccc(OCc3ccccc3)cc12,-2.27 (inactive)
24,COCc1[nH]nc2c1C(C1C=CCCC1)C(C#N)=C(N)O2 (stereo not drawn),0.327 (inactive)
25,COC(=O)c1sc(=S)n(-c2ccccc2)c1N,0.339 (inactive)

row,Compound,B-score
1,O=C(Cc1cccs1)N1CCCC(c2nc(-c3ccc(S(=O)(=O)N4CCCC4)cc3)no2)C1 (stereo not drawn),-2.63 (active)
2,CCOC(=O)C(C(=O)OCC)C(C#N)c1ccccc1 (stereo not drawn),0.000361 (inactive)
3,CCn1c(SCC(=O)Nc2cc(C)ccc2C)nnc1-c1cnccn1,0.583 (inactive)
4,N#CC1=C(N)Oc2n[nH]c(CSc3ccccc3)c2C12C(=O)Nc1ccccc12 (stereo not drawn),2.72 (active)
5,COc1ccccc1OCCOc1ccc(/C=N/n2cnnc2)cc1,-2.39 (active)
6,COCCNc1nc(-n2nc(C)cc2C)nc2sc3c(c12)CCCC3,-0.584 (inactive)
7,CC(NC(=O)COc1ccccc1)C(=O)NC1=NCCS1 (stereo not drawn),-0.755 (inactive)
8,O=S(=O)(CCc1nc2ccccc2o1)c1ccc(Cl)cc1,-2.24 (active)
9,O=C(CCCN1C(=O)C2C3C=CC(C3)C2C1=O)N1CCN(c2ccccc2)CC1 (stereo not drawn),-0.518 (inactive)
10,Cc1ccccc1Cn1c(=O)[nH]c2ccccc21,-1.7 (inactive)
11,COc1cccc(-n2cc(C(=O)O)c3ccccc3c2=O)c1,1.31 (inactive)
12,C=CCn1c2ccccc2c2nnc(SC(CC)C(=O)Nc3nc(C)c(C(=O)OCC)s3)nc21 (stereo not drawn),0.9 (inactive)
13,COc1ncnc2c1N=C1CC(C)(C)CC(N)=C1S2,-3.02 (active)
14,CCCCN(C)C(=O)c1ccc2c(c1)N(CC)C(=O)c1ccccc1S2(=O)=O,-2.44 (active)
15,CCOC(=O)c1c(C2CC2)csc1NC(=O)CSCc1c(C)noc1C,-0.892 (inactive)
16,COc1ccc(CCn2c(=N)c(C(=O)NCc3ccco3)cc3c(=O)n4cccc(C)c4nc32)cc1,-2.38 (active)
17,COc1cccc2sc(Nc3nc(C)c(C(C)=O)s3)nc12,-5.09 (active)
18,CCC(=O)Nc1ccc2c(c1)nc(CCN1CCN(C)CC1)n2C,0.254 (inactive)
19,O=C(COC(=O)c1ccc2c(c1)OCCO2)NCc1ccccc1,0.116 (inactive)
20,Cc1c(NC(=O)C(C)OC(=O)c2cc3c4ccccc4n(C)c3s2)c(=O)n(-c2ccccc2)n1C (stereo not drawn),0.392 (inactive)
21,CN(C)CCSc1nc(N)c2c3c(sc2n1)COC(C)(C)C3,0.0678 (inactive)
22,CCCc1[nH]nc2c1C(c1ccc(Br)s1)C(C#N)=C(N)O2 (stereo not drawn),0.255 (inactive)
23,CC(=O)OC(C)C[N+](C)(C)C (stereo not drawn),-11.2 (active)
24,CCN(c1ccc2c(c1)OCO2)S(=O)(=O)c1cc(Br)cc2c1N(C(=O)C1CC1)CC2,-0.598 (inactive)
25,CC1Cc2nc(SCC(=O)Nc3ccccc3F)n(C)c(=O)c2S1 (stereo not drawn),-0.851 (inactive)

row,Compound,B-score
1,O=C(CCCN1C(=O)CSc2ncccc21)N1CCN(c2cccc(C(F)(F)F)c2)CC1,-3.46 (active)
2,Cc1nc(SCC(=O)Nc2cc(C)on2)c2c3c(sc2n1)CCCC3,-0.235 (inactive)
3,CCc1c(C)sc(NC(=O)c2ccc(Br)o2)c1C(=O)OC,-0.053 (inactive)
4,O=C(Nc1cccc(NC(=O)N2CCN(c3ccccc3)CC2)c1)N1CCN(c2ccccc2)CC1,-3 (active)
5,O=C(Oc1cccnc1)c1cc2ccccc2oc1=O,-1.49 (inactive)
6,CN(C)CCOC(=O)C(c1ccccc1)C1(O)CCCC1 (stereo not drawn),-11.9 (active)
7,CCCCCOC(=O)NCCOC(=O)Nc1ccc(C(=O)OCC)cc1,-2.48 (active)
8,Cn1c(=O)cc(OCCCC(=O)N2CCN(c3ccccn3)CC2)c2ccccc21,-0.727 (inactive)
9,COc1cc(OC)c(C(=O)NC2CCCCCC2)cc1OC,-1.64 (inactive)
10,c1ccc2[nH]c(-c3nc4ccccc4[nH]3)nc2c1,0.625 (inactive)
11,CCCCCCOC(=O)NCC(O)c1ccccc1 (stereo not drawn),0.126 (inactive)
12,CCOC(=O)N1CCC(NC(=O)c2ccc3nc(N4CCOCC4)sc3c2)CC1,0.0825 (inactive)
13,Cc1ccc(-c2noc(CCC(N)=O)n2)cc1,0.182 (inactive)
14,O=c1c(-c2ccccc2)coc2c(CN3CCOCC3)c(O)ccc12,-0.686 (inactive)
15,COc1ccc(N2C(=O)CC(N3CCC(C(N)=O)CC3)C2=O)cc1 (stereo not drawn),-0.21 (inactive)
16,O=S(=O)(O)c1nc2ccccc2n1Cc1ccc(Cl)cc1Cl,0.452 (inactive)
17,CC(=NC1CCN(Cc2ccccc2)CC1)c1c(O)[nH]c(=O)[nH]c1=O,-1.22 (inactive)
18,Cc1cccc(C)c1NC(=O)CCCSc1nnc(-c2ccco2)n1-c1ccccc1,0.509 (inactive)
19,COc1ccc(CNC(=O)c2cc3c(=O)n4ccccc4nc3n(CC3CCCO3)c2=N)cc1 (stereo not drawn),-1.29 (inactive)
20,CC1CN(Cc2nc3c(c(=O)n(C)c(=O)n3C)n2Cc2cccc(Cl)c2)CC(C)O1 (stereo not drawn),1.23 (inactive)
21,CC(Nc1nc(N2CCCC2)nc2ccccc12)c1ccccc1 (stereo not drawn),-1.8 (inactive)
22,CC(C)C1C2=C(CC(C)(C)CC2=O)ON1c1ccccc1 (stereo not drawn),-0.269 (inactive)
23,COC(=O)C1(S(=O)(=O)C2(C(=O)OC)CCCC2)CCCC1,-0.00987 (inactive)
24,CCN1C(=O)/C(=C2\SC(N3CCCCC3)=NC2=O)c2ccccc21,-3.91 (active)
25,CC(=O)N1CCN(C(=O)c2cccc(S(=O)(=O)Nc3ccc(C)cc3)c2)CC1,-0.171 (inactive)

row,Compound,B-score
1,COCCN(C(=O)CCC(=O)Nc1ccccn1)C(C(=O)NCCC(C)C)c1ccc(OC)cc1 (stereo not drawn),-2.46 (active)
2,CCC1(C)Cc2c(sc3nc4n(c(=O)c23)CCCS4)CO1 (stereo not drawn),-1.1 (active)
3,O=C(CCn1c(=O)[nH]c2ccccc2c1=O)NCCCN1CCN(c2cccc(Cl)c2)CC1,-1.14 (inactive)
4,Cc1cc(C)c(C#N)c(SCc2[nH]nc3c2C(c2ccccc2)C(C#N)=C(N)O3)n1 (stereo not drawn),0.363 (inactive)
5,Cc1noc(C)c1CSc1nnc2ccc3ccccc3n12,0.103 (inactive)
6,CCOc1ccc(N(CC(=O)OC)S(=O)(=O)c2c(C)noc2C)cc1,0.515 (inactive)
7,COc1ccc(-c2noc(CN(C)S(=O)(=O)c3ccc(C)cc3)n2)cc1,-3.11 (active)
8,Cc1cc(=O)n2nc(N3CCCC(C(=O)N4CCN(C)CC4)C3)sc2n1 (stereo not drawn),-0.192 (inactive)
9,O=C(NCCCNC(=O)NC1CCCCC1)NC1CCCCC1,0.589 (inactive)
10,COc1ccc(C2C(C#N)=C(N)Oc3cc(N)ccc32)cc1OC (stereo not drawn),0.645 (inactive)
11,COc1ccccc1Nc1ncc(C(C)=O)c(C)n1,-0.0613 (inactive)
12,C=C(C)Cn1c(N2CCN(CC)CC2)nc2c1c(=O)[nH]c(=O)n2C,0.423 (inactive)
13,CCOC(=O)C1CCN(C(=O)c2oc3ccc(S(=O)(=O)N4CCCCCC4)cc3c2C)CC1,-0.942 (inactive)
14,O=C(O)CN(Cc1ccco1)S(=O)(=O)c1ccccc1,0.346 (inactive)
15,O=C(CSc1nnc2scc(-c3ccc(F)cc3)n12)NCc1ccco1,-0.509 (inactive)
16,OC(COc1cccc(OCC(O)CN2CCCC2)c1)CN1CCCC1 (stereo not drawn),-0.0676 (inactive)
17,O=C(c1ccccc1)c1ccc(OC(=O)N2CCCC2)cc1,-0.578 (inactive)
18,COc1ccc(C(CC(=O)O)NC(=O)Cc2ccccc2)cc1 (stereo not drawn),-0.777 (inactive)
19,CN(CC(=O)NC1CCCCC1)S(=O)(=O)c1cccc2cccnc12,-0.865 (inactive)
20,CCOc1cc(C(=S)N2CCOCC2)ccc1O,-0.148 (inactive)
21,N#Cc1c2c(c(-c3ccccc3)[nH]c1=O)CCCC2,-0.0345 (inactive)
22,CCOc1ccccc1NC(=O)c1cc(S(=O)(=O)N2CCC3(CC2)OCCO3)ccc1F,-0.759 (inactive)
23,CCOC(=O)N1CCC(NC(=O)CCc2cn(C)c3ccccc23)CC1,0.483 (inactive)
